Results filed as inconclusive are left out. Activity calls are given as the source filed them. Unless noted, the call rests on the fitted dose curve; in most records, active means well fitted curve in either direction with a large enough effect (not every such curve was filed as active); inconclusive means small, poorly fitted or top-dose-only effect, or another doubt; inactive means flat fitted curve, though single readings scatter.
Columns and labels:
[1] = target: Lysosomal acid glucosylceramidase (Homo sapiens) (UniProt P04062); experiment: Glucocerebrosidase-p2 (AID 348; in the data active means potency below about 10 µM; further: potency means the concentration at half of the fitted maximal effect); details: purified GBA, blue fluorogenic substrate, 40 min
Lysosomal acid glucosylceramidase (Homo sapiens), sequence (P04062 whole entry, looked up): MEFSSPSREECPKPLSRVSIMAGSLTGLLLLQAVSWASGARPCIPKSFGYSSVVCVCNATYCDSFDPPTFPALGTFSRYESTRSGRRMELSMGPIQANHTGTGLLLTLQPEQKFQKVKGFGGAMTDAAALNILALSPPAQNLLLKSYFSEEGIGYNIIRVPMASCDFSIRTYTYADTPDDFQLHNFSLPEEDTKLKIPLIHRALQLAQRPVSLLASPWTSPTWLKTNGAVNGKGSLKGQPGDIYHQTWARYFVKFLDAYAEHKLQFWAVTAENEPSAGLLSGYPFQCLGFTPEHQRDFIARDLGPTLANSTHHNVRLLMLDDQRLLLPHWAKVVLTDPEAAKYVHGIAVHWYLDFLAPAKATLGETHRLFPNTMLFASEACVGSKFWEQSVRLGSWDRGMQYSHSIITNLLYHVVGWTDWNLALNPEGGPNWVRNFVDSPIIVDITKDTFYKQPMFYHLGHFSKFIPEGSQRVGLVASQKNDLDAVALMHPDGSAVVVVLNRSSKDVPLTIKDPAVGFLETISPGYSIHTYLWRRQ
Procedure, shortened: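 Compounds titrated from 0.6 nM upwards against 0.2 nM enzyme in pH 5.9 citric acid/KH2PO4, taurocholate, tween-20; blue fluorogenic substrate 80 uM, 40 min room temperature, stopped and read Ex 365/Em 440 for AC50.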

[2] = AP1 Signaling Pathway (AID 357); details: ME-180 AP-1-bla reporter, EGF-induced, beta-lactamase ratio, 5 h; at 7.69 µM (top of the series) unless noted;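 further: ME-180 reporter cells stimulated with EGF at its EC50 level; on the % scale 0 is the no-effect control and ±100 the full control effect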
Procedure, shortened: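 Cells are seeded overnight, exposed to compound titrations and an EC50 level of EGF for 5 hours at 37 °C, then loaded with CCF4 dye for 2.5 hours. Beta-lactamase activity under the AP-1 element is read as a blue/green ratio.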

[3] = target: Cytochrome P450 1A2 (Homo sapiens) (UniProt P05177); experiment: p450-cyp1a2 (AID 410; calls by dose curve; further: potency means the concentration at half of the fitted maximal effect;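 on activity change, negative = inhibition: -100% = full effect of reference inhibitor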); details: recombinant CYP1A2, luciferin-ME demethylation, luminescence; series mostly up to 57 µM
Cytochrome P450 1A2 (Homo sapiens), sequence (P05177 whole entry, looked up): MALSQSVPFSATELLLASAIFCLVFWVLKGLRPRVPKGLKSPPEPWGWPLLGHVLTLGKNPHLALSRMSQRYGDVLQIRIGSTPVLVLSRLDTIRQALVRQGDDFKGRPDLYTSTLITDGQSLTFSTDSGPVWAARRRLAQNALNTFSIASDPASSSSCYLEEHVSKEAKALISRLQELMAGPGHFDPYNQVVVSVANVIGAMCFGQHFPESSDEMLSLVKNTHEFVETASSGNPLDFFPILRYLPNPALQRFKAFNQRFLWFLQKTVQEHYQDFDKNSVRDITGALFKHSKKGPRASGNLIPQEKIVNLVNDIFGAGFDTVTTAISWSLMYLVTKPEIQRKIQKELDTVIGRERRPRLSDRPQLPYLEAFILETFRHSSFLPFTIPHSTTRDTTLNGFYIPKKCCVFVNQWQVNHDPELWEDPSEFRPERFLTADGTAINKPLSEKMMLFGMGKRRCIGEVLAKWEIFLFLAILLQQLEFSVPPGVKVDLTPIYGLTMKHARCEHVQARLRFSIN
Procedure, shortened: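 Luminescent readout of luciferin formed from Luciferin-ME by human CYP1A2; data normalized against complete inhibition by 57 uM furafylline. Enzyme 20nM, substrate 100uM at Km, 100mM KPO4 buffer, 60 min reaction at room temperature.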

[4] = Stat Signaling Pathway (AID 446); details: ME-180 SIE beta-lactamase reporter, IL-6 stimulated, 5 h; at 7.69 µM (top of the series) unless noted;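 further: ME-180 cervical cancer cells given 40 pM IL-6 alongside compound; SIE-controlled beta-lactamase reporter measured as 460/530 nm FRET emission ratio; on the % scale 0 is the no-effect control and ±100 the full control effect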
Procedure, shortened: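 Reporter line: ME-180 cervical carcinoma, SIE-beta-lactamase. Treatment: compound with 40 pM IL-6, 5 hrs, 37 C, in low-serum OPTI-MEM with 10 mM HEPES pH 7.3. Detection: 460/530 nm fluorescence.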

[5] = target: Glucocorticoid receptor (Homo sapiens) (UniProt P04150); experiment: GR-EFC Redistribution (AID 451; calls by dose curve; further: potency means the concentration at half of the fitted maximal effect); details: CHO-K1 GR-EFC translocation, beta-gal luminescence, 2 h
Glucocorticoid receptor (Homo sapiens), sequence (P04150 whole entry, looked up, the tested form may be a part): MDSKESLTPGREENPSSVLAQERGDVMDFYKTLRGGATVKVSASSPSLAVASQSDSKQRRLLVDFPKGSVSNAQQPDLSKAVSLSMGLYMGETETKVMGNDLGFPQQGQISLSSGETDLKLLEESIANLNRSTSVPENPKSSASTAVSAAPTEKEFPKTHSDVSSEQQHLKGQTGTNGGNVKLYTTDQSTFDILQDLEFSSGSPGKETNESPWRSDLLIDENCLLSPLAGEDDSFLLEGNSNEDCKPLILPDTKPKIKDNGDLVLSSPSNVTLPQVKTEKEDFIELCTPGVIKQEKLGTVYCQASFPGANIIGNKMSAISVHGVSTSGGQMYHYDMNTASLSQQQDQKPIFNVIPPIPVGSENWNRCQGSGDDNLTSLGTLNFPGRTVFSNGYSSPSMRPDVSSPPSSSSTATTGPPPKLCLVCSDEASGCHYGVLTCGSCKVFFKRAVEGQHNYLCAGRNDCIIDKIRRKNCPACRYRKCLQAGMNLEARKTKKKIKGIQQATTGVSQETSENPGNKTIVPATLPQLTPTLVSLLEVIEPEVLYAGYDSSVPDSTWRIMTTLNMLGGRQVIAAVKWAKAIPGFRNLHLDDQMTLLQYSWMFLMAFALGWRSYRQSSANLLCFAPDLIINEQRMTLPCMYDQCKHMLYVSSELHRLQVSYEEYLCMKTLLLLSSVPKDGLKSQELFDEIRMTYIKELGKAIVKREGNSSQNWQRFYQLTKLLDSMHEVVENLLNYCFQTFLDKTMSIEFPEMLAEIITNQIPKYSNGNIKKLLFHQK
Procedure, shortened: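 CHO-K1 cells stably expressing nuclear-localized β-gal enzyme acceptor and GR fused C-terminally to the enzyme donor fragment; ligand-driven nuclear translocation restores β-gal by complementation. Compounds titrated up to 46 uM final, 2 h at 37 °C; luminescence read.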

[6] = target: Mitogen-activated protein kinase 10 (Mus musculus) (UniProt Q61831); experiment: JNK3 AlphaScreen Assay (AID 530); details: JNK3 lysate, c-Jun phosphorylation; series mostly up to 57.1 µM;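 further: kinase came from lysate of stimulated human HepG2 cells; signal reports phosphorylation of biotinylated GST-cJun 1-79 at Ser73 with 10 µM ATP; on the % scale 0 is the no-effect control and ±100 the full control effect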
Procedure, shortened: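 Inhibitors reduce antibody binding to phosphorylated biotin-cJun, lowering AlphaScreen luminescence. Lysates from HepG2 cells pre-activated by IL-1beta plus TNF-alpha supplied JNK3; compounds were titrated.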

[7] = target: 3',5'-cyclic-AMP phosphodiesterase 4B (Homo sapiens) (UniProt Q07343); experiment: qHTS Assay for Inhibitors of PDE-IV (AID 607; active means well fitted activation curve with a large enough effect in the main read-out, with a control signal flat, not every such curve was filed as active; further: % of control where 0% means no effect); details: HEK293 ACTOne CNG channel cells, membrane potential fluorescence; series mostly up to 22.9 µM
3',5'-cyclic-AMP phosphodiesterase 4B (Homo sapiens), sequence (Q07343 whole entry, looked up): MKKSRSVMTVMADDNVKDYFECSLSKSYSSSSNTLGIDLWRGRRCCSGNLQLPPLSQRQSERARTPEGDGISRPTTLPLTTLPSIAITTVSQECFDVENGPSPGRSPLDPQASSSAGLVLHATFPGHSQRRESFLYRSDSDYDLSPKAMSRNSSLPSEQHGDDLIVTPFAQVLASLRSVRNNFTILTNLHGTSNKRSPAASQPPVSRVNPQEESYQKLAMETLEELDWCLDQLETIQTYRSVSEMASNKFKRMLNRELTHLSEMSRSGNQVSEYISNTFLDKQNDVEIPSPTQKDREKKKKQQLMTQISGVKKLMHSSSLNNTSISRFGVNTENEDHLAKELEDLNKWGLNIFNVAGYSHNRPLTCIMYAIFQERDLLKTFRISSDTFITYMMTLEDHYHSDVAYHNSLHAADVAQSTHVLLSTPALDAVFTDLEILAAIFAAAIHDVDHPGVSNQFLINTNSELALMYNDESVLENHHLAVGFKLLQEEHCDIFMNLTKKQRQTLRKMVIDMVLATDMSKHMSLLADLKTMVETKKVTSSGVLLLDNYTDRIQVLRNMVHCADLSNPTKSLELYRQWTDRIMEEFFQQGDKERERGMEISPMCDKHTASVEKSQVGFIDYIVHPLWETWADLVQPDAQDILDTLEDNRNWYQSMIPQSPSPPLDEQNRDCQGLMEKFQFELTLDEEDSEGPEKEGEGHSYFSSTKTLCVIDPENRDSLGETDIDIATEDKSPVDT
Procedure, shortened: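 Cell-based read-out of cAMP via a modified cyclic nucleotide-gated channel and membrane potential dye (535/590 nm) in HEK293 cells expressing PDE4 endogenously. Compounds tested up to 22.9 uM final; 100 uM RO 20-1724 reference.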

[8] = target: Cytochrome P450 2C9 (Homo sapiens) (UniProt P11712); experiment: qHTS Assay for Inhibitors and Substrates of Cytochrome P450 2C9 (AID 883; active means well fitted curve in the direction sought with a large enough effect; an effect the other way counts as inactive or inconclusive; further: nearly all actives have a fitted effect of over 60% in size; further: potency means the concentration at half of the fitted maximal effect); details: recombinant CYP2C9, luciferin-H luminescence, 60 min; series mostly up to 57.1 µM
Cytochrome P450 2C9 (Homo sapiens), sequence (P11712 whole entry, looked up): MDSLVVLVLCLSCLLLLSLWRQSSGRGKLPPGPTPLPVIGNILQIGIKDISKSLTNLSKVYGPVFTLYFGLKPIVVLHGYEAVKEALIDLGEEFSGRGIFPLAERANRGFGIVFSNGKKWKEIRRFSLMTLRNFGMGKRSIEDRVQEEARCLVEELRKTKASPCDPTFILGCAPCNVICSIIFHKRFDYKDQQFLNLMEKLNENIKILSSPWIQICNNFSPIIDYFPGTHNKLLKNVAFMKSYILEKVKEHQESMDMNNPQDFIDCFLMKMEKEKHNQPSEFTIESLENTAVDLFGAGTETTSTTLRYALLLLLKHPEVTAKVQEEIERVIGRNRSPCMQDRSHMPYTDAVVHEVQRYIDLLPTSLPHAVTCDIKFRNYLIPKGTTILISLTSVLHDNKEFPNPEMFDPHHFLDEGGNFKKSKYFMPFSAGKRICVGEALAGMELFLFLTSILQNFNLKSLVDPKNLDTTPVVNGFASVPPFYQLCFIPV
Procedure, shortened: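 Human CYP2C9 (10nM) hydroxylated Luciferin-H (100uM, at its KM) to luciferin in 25mM KPO4. Compound was preincubated 10 min at 37C, then NADPH regeneration started a 60 min reaction at 37C. Luminescence was read after detection reagent, normalized to 57uM sulphaphenazole.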

[9] = target: Cytochrome P450 3A4 (Homo sapiens) (UniProt P08684); experiment: qHTS Assay for Activators of Cytochrome P450 3A4 (AID 885; active means well fitted curve in the direction sought with a large enough effect; an effect the other way counts as inactive or inconclusive; further: nearly all actives have a fitted effect of over 65% in size); details: recombinant CYP3A4, Luciferin-PPXE luminescence, 60 min; series mostly up to 57.1 µM
Cytochrome P450 3A4 (Homo sapiens), sequence (P08684 whole entry, looked up): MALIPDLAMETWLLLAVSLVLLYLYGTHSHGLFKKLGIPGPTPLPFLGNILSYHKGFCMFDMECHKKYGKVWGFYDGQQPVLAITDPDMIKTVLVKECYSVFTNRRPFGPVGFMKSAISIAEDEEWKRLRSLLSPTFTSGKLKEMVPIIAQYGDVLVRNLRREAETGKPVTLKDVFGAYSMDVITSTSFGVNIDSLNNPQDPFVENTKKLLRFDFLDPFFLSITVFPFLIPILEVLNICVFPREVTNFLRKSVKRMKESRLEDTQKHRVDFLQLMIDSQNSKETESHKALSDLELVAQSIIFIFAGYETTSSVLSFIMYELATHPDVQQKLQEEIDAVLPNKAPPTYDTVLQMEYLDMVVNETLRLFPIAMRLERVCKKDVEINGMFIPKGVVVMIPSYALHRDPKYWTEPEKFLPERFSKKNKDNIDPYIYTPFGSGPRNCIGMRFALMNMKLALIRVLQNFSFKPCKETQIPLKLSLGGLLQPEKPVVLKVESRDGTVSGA
Procedure, shortened: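 Signal was normalized against complete inhibition by 57 uM ketoconazole. The reaction used 20nM CYP3A4 with 25uM Luciferin-PPXE, 10-min compound preincubation and a 60-min NADPH-supported step at RT.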

[10] = target: Cytochrome P450 2C19 (Homo sapiens) (UniProt P33261); experiment: qHTS Assay for Inhibitors and Substrates of Cytochrome P450 2C19 (AID 899; active means well fitted curve in the direction sought with a large enough effect; an effect the other way counts as inactive or inconclusive; further: on the % scale 0 is the no-effect control and ±100 the full control effect; nearly all actives have a fitted effect of over 60% in size); details: recombinant CYP2C19, luciferin-H EGE luminescence; series mostly up to 57.1 µM
Cytochrome P450 2C19 (Homo sapiens), sequence (P33261 whole entry, looked up): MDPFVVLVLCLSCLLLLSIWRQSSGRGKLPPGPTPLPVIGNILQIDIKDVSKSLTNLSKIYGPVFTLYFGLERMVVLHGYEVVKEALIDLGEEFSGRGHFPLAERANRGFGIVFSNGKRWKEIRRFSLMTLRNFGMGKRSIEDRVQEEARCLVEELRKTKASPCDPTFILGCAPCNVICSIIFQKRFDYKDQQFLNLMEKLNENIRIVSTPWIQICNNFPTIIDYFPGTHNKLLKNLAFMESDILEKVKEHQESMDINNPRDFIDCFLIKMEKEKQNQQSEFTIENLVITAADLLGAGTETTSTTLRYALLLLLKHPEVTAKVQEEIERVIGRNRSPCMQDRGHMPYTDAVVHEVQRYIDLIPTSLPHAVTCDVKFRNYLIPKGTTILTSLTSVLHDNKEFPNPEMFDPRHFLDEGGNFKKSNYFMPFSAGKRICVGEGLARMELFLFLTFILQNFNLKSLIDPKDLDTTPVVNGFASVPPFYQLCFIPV
Procedure, shortened: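 Human CYP2C19 (5nM) with Luciferin-H EGE at 10uM (its KM) in 50mM KPO4 was preincubated with compound for 10 min at 37C. NADPH regeneration started a 60 min 37C reaction. Luciferin was read by luminescence, normalized to 57uM ketoconazole.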

[11] = qHTS Assay for Lipid Storage Modulators (AID 1519; calls by dose curve); details: Drosophila S3 cells, BODIPY lipid droplet/cell ratio, laser cytometry, cells loaded with oleic acid; for activity change, negative = inhibition: at 57.5 µM (top of the series)
Procedure, shortened: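 Cells seeded at 5,000 per well were treated with compounds over a concentration series and loaded with oleic acid (400 uM, as added). Lipid droplet fluorescence (488 nm excitation, 500-530 nm channel) was read by laser-scanning cytometry and normalized to 20 uM Triacsin C.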

[12] = Primary qHTS for small molecule stabilizers of the endoplasmic reticulum resident proteome: Secreted ER Calcium Modulated Protein (SERCaMP) assay (AID 1508630; active means well fitted curve in the direction sought with a large enough effect; an effect the other way counts as inactive or inconclusive; further: on the % scale 0 is the no-effect control and ±100 the full control effect); details: SH-SY5Y GLuc-SERCaMP (Gaussia luciferase released on ER calcium loss) secretion, thapsigargin, luminescence; series mostly up to 38.4 µM
Procedure, shortened: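 GLuc-SERCaMP-expressing SH-SY5Y cells, pretreated 16 h with compound, are challenged with thapsigargin to empty ER calcium stores; after 4 h, coelenterazine is added directly to the medium and luminescence is imaged.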

[13] = target: Cytochrome P450 2D6 (Homo sapiens) (UniProt P10635); experiment: qHTS Assay for Inhibitors and Substrates of Cytochrome P450 2D6 (AID 891; active means well fitted curve in the direction sought with a large enough effect; an effect the other way counts as inactive or inconclusive; further: potency means the concentration at half of the fitted maximal effect; nearly all actives have a fitted effect of over 60% in size); details: recombinant CYP2D6, luciferin-ME EGE luminescence; series mostly up to 57.1 µM
Cytochrome P450 2D6 (Homo sapiens), sequence (P10635 whole entry, looked up): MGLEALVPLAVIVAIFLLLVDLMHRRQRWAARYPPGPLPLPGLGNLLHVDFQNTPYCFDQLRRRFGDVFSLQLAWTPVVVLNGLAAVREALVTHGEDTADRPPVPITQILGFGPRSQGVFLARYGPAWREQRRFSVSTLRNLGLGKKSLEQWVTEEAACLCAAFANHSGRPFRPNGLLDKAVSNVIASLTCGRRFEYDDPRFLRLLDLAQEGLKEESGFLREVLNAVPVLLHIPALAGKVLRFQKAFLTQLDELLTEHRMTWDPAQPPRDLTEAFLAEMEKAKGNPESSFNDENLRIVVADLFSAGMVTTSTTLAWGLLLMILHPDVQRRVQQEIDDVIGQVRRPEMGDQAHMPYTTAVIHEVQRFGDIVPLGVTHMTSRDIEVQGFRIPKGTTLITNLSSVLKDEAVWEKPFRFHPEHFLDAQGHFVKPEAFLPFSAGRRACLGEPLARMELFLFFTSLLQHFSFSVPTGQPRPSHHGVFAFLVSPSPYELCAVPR
Procedure, shortened: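 Human CYP2D6 (5 nM) with 30 uM Luciferin-ME EGE (at Km) in 100 mM KPO4, compound preincubated 10 min, then NADPH regeneration system for 60 min at room temperature. Luciferin read by luminescence; normalized to 1.43 uM quinidine.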

[14] = target: Cytochrome P450 3A4 (Homo sapiens) (UniProt P08684); experiment: qHTS Assay for Inhibitors and Substrates of Cytochrome P450 3A4 (AID 884; active means well fitted curve in the direction sought with a large enough effect; an effect the other way counts as inactive or inconclusive; further: on the % scale 0 is the no-effect control and ±100 the full control effect; nearly all actives have a fitted effect of over 50% in size); details: recombinant CYP3A4, Luciferin-PPXE luminescence; series mostly up to 57.1 µM
Procedure, shortened: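 20 nM human CYP3A4 with 25 uM Luciferin-PPXE (at KM) in 200 mM KPO4, preincubated 10 min with compound; NADPH regeneration started a 60 min RT reaction. Luciferin detected by luminescence, normalized to 57 uM ketoconazole as full inhibition.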

[15] = measured here: cell count channel max response
[16] = measured here: lipid channel max response

SMILES | Potency [1] | activity change, negative = inhibition [2] | Potency [3] | activity, negative = inhibition [4] | Potency [5] | Potency [6] | Potency [7] | Potency [8] | Potency [9] | Potency [10] | activity change, negative = inhibition [11] | max response [11, 15] | max response [11, 16] | outcome [12] | Potency [13] | Potency [14]
N#Cc1ccc(CN2CCCC3(CCN(C(=O)c4ccncc4)CC3)C2)cc1 | > 11.4 µM (inactive) | -16.7% (inactive) | inactive | 1.22% (inactive) | > 46 µM (inactive) | inactive | inactive | inactive | inactive | inactive | 2.04% (inactive) | 4.42% | 7.34% | inactive | – | –
CS(=O)(=O)N1CCC2(CCN(c3ccncc3)CC2)CC1 | > 11.4 µM (inactive) | -13.1% (inactive) | 12.6 µM (active) | 0.543% (inactive) | > 46 µM (inactive) | inactive | inactive | – | – | – | 3.83% (inactive) | 7.45% | 13.6% | inactive | – | –
Cn1cccc1C(=O)N1CCC2(CC1)CN(Cc1ccc(C#N)cc1)C2 | > 11.4 µM (inactive) | 6.46% (inactive) | inactive | -7.55% (inactive) | > 46 µM (inactive) | inactive | inactive | – | – | – | 4.17% (inactive) | 20.5% | 25.8% | inactive | – | –
O=C(c1ccco1)N1CCC2(CCN(Cc3ccncc3)CC2)CC1 | > 11.4 µM (inactive) | 1.28% (inactive) | 20 µM (active) | -11.4% (inactive) | > 46 µM (inactive) | inactive | inactive | 7.94 µM (active) | inactive | – | 6.5% (inactive) | 12.7% | 20.5% | inactive | – | –
O=C(c1ccncc1)N1CCC2(CCCN(C(c3ccccc3)c3ccccc3)C2)CC1 | > 11.4 µM (inactive) | 22.9% (inactive) | 0.2 µM (active) | 11.1% (inactive) | > 46 µM (inactive) | inactive | inactive | 5.01 µM (active) | inactive | – | 2.92% (inactive) | 12.6% | 17.9% | inactive | 0.0398 µM (active) | –
Cn1cccc1C(=O)N1CCC2(CCN(Cc3nccs3)CC2)CC1 | > 11.4 µM (inactive) | -5.06% (inactive) | inactive | -1.77% (inactive) | > 46 µM (inactive) | inactive | inactive | – | – | – | -0.0655% (inactive) | -3.13% | -0.688% | inactive | – | inactive

— PubChem BioAssay (NCATS)
